# Some of the results follow. The source made the active and inactive calls.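 Rule for the calls, unless noted: active = mean inhibition of at least 40% at 20 µM; inactive = the rest.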
# Columns and labels:
# [1] = target: Protein Mdm4 (Homo sapiens) + E3 ubiquitin-protein ligase Mdm2 (Homo sapiens) (UniProt O15151+Q00987); test: human Mdm2/MdmX binding disruption – cell-based, luminescence, single concentration, set 2, confirmation (AID 504601;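 active = mean inhibition of the luminescence signal across two replicates at or above 26 percent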); conditions: SaOS-2 split-luciferase Mdm2/MdmX complementation, at 8 µM, stronger effect = higher value
# Chain of Protein Mdm4 (Homo sapiens) + E3 ubiquitin-protein ligase Mdm2 (Homo sapiens) (O15151 whole entry, looked up): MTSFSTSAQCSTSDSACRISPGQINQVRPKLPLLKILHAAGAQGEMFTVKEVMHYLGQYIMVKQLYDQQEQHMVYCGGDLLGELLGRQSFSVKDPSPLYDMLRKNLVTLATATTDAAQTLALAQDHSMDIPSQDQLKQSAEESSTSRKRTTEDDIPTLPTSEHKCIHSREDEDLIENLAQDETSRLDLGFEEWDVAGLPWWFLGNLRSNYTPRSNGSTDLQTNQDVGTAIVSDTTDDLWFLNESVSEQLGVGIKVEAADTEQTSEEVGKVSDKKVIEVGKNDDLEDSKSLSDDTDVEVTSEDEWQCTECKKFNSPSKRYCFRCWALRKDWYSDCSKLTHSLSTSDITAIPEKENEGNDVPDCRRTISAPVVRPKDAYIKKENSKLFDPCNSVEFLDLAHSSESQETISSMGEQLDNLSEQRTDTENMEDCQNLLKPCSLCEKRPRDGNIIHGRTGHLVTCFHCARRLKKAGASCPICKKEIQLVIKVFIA
# Chain of Protein Mdm4 (Homo sapiens) + E3 ubiquitin-protein ligase Mdm2 (Homo sapiens) (Q00987 whole entry, looked up): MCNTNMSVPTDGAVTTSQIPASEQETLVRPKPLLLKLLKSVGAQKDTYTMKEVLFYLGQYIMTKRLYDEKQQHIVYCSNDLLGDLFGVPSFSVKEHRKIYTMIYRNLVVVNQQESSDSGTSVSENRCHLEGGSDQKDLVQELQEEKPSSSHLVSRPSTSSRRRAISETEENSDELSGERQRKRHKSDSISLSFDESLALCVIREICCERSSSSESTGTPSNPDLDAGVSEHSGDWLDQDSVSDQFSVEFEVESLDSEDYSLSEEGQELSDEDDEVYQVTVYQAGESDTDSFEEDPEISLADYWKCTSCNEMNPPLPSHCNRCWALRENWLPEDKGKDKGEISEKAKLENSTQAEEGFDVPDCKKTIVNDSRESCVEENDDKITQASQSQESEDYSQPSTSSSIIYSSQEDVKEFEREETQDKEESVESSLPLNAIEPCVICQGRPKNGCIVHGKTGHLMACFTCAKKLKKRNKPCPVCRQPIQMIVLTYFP
# [2] = inhibition of PEG-3 promoter luciferase signal – cell-based, HeLa, luciferase reporter, single concentration, confirmation (AID 602417;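 active = at 20 µM dose, 40% or more inhibition averaged across four replicates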); conditions: HeLa PEG-Prom luciferase reporter, luminescence, overnight; at 20 µM; stronger effect = higher value
# [3] = target: PEG-3 (UniProt Q6IN02); test: inhibition of PEG-3 promoter-driven reporter – cell-based, HeLa, luciferase, CREF/GAPDH counter-screen panel, dose response (AID 624167); conditions: CREF/GAPDH counter-screens; HeLa PEG-Prom luciferase reporter, overnight, run 1, dose range 1, at 100 µM (top of the series) unless noted
# Chain of PEG-3 (Q6IN02 whole entry, looked up): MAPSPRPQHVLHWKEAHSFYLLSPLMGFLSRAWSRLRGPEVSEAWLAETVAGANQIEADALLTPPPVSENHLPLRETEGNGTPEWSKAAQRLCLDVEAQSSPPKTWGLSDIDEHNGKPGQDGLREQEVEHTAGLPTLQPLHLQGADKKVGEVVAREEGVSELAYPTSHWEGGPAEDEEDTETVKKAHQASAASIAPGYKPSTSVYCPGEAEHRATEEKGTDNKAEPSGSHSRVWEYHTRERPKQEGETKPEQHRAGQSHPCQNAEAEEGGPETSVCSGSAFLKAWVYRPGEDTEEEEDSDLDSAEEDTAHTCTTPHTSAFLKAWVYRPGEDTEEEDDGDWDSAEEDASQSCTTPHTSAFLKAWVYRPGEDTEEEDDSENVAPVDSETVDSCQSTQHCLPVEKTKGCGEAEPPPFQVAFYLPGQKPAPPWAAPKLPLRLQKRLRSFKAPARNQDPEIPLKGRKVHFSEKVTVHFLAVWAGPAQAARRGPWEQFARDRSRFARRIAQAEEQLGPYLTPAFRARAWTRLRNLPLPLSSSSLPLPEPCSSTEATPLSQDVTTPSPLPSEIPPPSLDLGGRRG
# [4] = target: PEG-3 (UniProt Q6IN02); test: as above; conditions: CREF/GAPDH counter-screens; HeLa PEG-Prom luciferase reporter, overnight, run 2, dose range 1, at 100 µM (top of the series) unless noted
# [5] = target: Tumor necrosis factor receptor superfamily member 10B (Homo sapiens) (UniProt O14763); test: viability loss of caspase-8 NB7 cells with TRAIL – with/without TRAIL, luminescence panel, confirmation (AID 651596; in the data active = activity above about 50%); conditions: NB7 neuroblastoma + caspase-8, TRAIL sensitization, NB7 Caspase-8, with TRAIL, mean of runs, at 10 µM, stronger effect = higher value
# Chain of Tumor necrosis factor receptor superfamily member 10B (Homo sapiens) (O14763 whole entry, looked up): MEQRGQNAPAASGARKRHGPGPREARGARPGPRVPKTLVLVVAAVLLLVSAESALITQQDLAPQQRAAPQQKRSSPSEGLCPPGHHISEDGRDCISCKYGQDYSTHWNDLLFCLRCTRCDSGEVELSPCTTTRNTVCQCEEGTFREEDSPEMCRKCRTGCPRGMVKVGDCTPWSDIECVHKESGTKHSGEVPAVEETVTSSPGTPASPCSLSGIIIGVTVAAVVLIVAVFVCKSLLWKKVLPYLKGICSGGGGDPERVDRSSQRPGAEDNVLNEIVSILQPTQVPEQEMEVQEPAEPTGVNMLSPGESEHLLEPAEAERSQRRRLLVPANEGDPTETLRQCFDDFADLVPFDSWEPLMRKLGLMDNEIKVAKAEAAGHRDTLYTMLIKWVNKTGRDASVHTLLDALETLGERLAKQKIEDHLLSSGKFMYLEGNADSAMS
# [6] = as above; conditions: NB7 neuroblastoma + caspase-8, without TRAIL, NB7 Caspase-8, without TRAIL, mean of runs, at 10 µM
# [7] = target: Tumor necrosis factor receptor superfamily member 10B (Homo sapiens) (UniProt O14763); test: compound enhancement of TRAIL-induced cell killing – NB7 cells plus caspase-8, luminescence, panel, dose response (AID 652002); conditions: NB7 neuroblastoma +caspase-8, TRAIL sensitization, luminescence viability, NB7+Caspase-8, with TRAIL, run 1; at 12.5 µM (top of the series)
# [8] = target: Tumor necrosis factor receptor superfamily member 10B (Homo sapiens) (UniProt O14763); test: as above; conditions: NB7 neuroblastoma +caspase-8, TRAIL sensitization, luminescence viability, NB7+Caspase-8, with TRAIL, run 2; at 12.5 µM (top of the series)
# [9] = as above; conditions: NB7 neuroblastoma +caspase-8, no TRAIL, compound-alone cytotoxicity counter-screen, luminescence viability, NB7+Caspase-8, run 1; at 12.5 µM (top of the series) unless noted
# [10] = as above; conditions: NB7 neuroblastoma +caspase-8, no TRAIL, compound-alone cytotoxicity counter-screen, luminescence viability, NB7+Caspase-8, run 2; at 12.5 µM (top of the series) unless noted
# [11] = apoptosome-driven caspase-3 activation blockers – biochemical, fluorescence, DEVD-Rh110, 20 µM, confirmation (AID 504614); conditions: reconstituted apoptosome, caspase-3 DEVD-Rh110 fluorescence; at 20 µM; stronger effect = higher value;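 note: plate controls were DMSO wells for no effect and DEVD-CHO caspase inhibitor control wells for full effect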
# [12] = detection-step artefacts after completed caspase reaction – biochemical, fluorescence, Rh110, 20 µM, artefact control for Apaf-1 inhibitor project, confirmation (AID 504615;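 active = signal rise of 40% or more at 20 µM, treated as a fluorescence artifact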); conditions: quenched caspase reaction, at 20 µM, stronger effect = higher value
# [13] = fluorescence interference of Apaf-1 inhibitor hits, dose response, artefact control for Apaf-1 inhibitor project (AID 588538; call rule not given here); conditions: fluorescence interference counterscreen, Apaf-1 assay format
# [14] = HIF-2a driven luciferase blockers, single dose – luminescence, 786-0 RCC cells, confirmation (AID 651580;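 active = mean inhibition across four replicates of at least 40 percent at the single tested concentration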); conditions: HIF-2a luciferase reporter luminescence, overnight, at 18.8 µM, stronger effect = higher value
# [15] = HIF-1a luciferase reporter signal reduction – MiaPaCa-2 cells, single concentration, counter-screen for HIF-2a inhibitor project, confirmation (AID 651589;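 active = mean inhibition of the reporter signal across four replicates at the single tested dose of 50% or more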); conditions: MiaPaCa-2 HIF-1a luciferase reporter, desferoxamine, overnight; at 18.8 µM; stronger effect = higher value
# [16] = Brca1-Bard1 BiLC signal decrease – luminescence, single concentration, counter-screen for Mdm2/MdmX interaction inhibitor project, confirmation (AID 504668; call rule not given here); conditions: Brca1/Bard1 bimolecular luciferase complementation counterscreen, at 8 µM, stronger effect = higher value
structure (smiles),measurement,setting,value
COc1cccc(/C=N/Nc2cc(C)nc(-c3ccccc3O)n2)c1O,inhibition,[1],99.7% (active)
same,inhibition,[2],94.4% (active)
same,inhibition,[3],100%
same,inhibition,[4],102%
COc1cc(NC(=O)c2[nH]cnc2C(N)=O)cc(C(=O)Nc2cccc(C(F)(F)F)c2)c1,inhibition,[1],101% (active)
same,activity,[5],86.1%
same,activity,[6],53.4%
same,"activity, % sensitization",[7],36.3%
same,"activity, % sensitization",[8],52.5%
same,"activity, % sensitization",[9],5.71%
same,"activity, % sensitization",[10],43.7%
COC1=C(N2CCOCC2)C(=O)c2ccccc2C1=O,inhibition,[11],29.1% (inactive)
same,activation (fluorescence interference),[12],4% (inactive)
Cc1ccsc1/C=N/NC(=O)Cc1cc(=O)[nH][nH]1,inhibition,[11],17.5% (inactive)
same,activation (fluorescence interference),[12],8.37% (inactive)
COCC(C)OC(=O)c1c(N)n(CCCN2CCOCC2)c2nc3ccccc3nc12 (stereo not given),inhibition,[11],12.4% (inactive)
same,activation (fluorescence interference),[12],0.94% (inactive)
CCCCCCCCCCOC(=O)Cn1c(COc2ccc(C)cc2)[n+](C)c2ccccc21,inhibition,[1],103% (active)
same,inhibition,[11],81.3% (active)
same,activation (fluorescence interference),[12],25.8% (inactive)
same,IC50,[13],> 100 µM (inactive)
C=CCC[C@H](Cc1ccc(F)cc1)C(=O)OC[C@@H](NC(=O)[C@@H](CC=C)CC(=O)N[C@H](CO)Cc1ccccc1)C(C)(C)C,inhibition,[11],14.6% (inactive)
same,activation (fluorescence interference),[12],3.46% (inactive)
CCCCNC(=O)C(C)N(CCN(C)C)C(=O)CCCCCN1C(=O)NC(c2ccc(Cl)cc2)C(C(=O)OCc2ccccc2)=C1C (stereo not given),inhibition,[2],99.7% (active)
same,inhibition,[3],102%
same,inhibition,[4],101%
CCc1ccc(CNC(=O)C2CCN(c3nnc(C)c4c(C)n(-c5ccc(C)cc5)nc34)CC2)cc1,inhibition,[14],-2.57% (inactive)
same,inhibition,[15],20.1% (inactive)
Cc1cccc(NC(=O)[C@H](Cc2c[nH]c3ccccc23)NC(=O)[C@@H]2Cc3ccccc3CN2)c1,inhibition,[16],26.6% (active)
CC1=NN(c2nc(-c3ccc(C)cc3)cs2)C(=O)C1N=Nc1ccccc1O (stereo not given),inhibition,[16],32.5% (active)
